Laboratory results from PubChem BioAssay (NCI).
About 79,000 compounds went through this panel and 15% of them were active in at least one assay; those are over-represented in the sample as a whole. The source made the active and inactive calls. Rule as the data show it: active = growth inhibition above about 70%; inactive = the rest.

Key:
[1] = NCI Yeast Anticancer Drug Screen. Data for the rad52 strain (AID 147);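 also: 0% = growth of vehicle-treated control cultures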; details: S. cerevisiae rad52 mutant growth inhibition, stronger effect = higher value
Procedure, shortened: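 Screen used a yeast mutant impaired in DNA repair. After compound exposure, growth was measured. Values reflect inhibition compared with vehicle-treated cells.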

[2] = NCI Yeast Anticancer Drug Screen. Data for the wt1 strain (AID 149);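 also: 0% = growth of vehicle-treated wt1 cultures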; details: S. cerevisiae wt1 strain (SPY 50644) growth inhibition, stronger effect = higher value
Procedure, shortened: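 Using yeast strain wt1, compound-induced growth inhibition was determined against vehicle-treated cultures.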

[3] = NCI Yeast Anticancer Drug Screen. Data for the rad50EPP+ strain (AID 151);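 also: 0% = growth of vehicle-treated control cultures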; details: S. cerevisiae rad50 mutant strain, stronger effect = higher value
Procedure, shortened: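 Exposing the rad50EPP+ strain to each compound, growth was compared with vehicle-only cultures to give inhibition.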

[4] = NCI Yeast Anticancer Drug Screen. Data for the mgt1 strain (AID 153); details: S. cerevisiae mgt1 mutant growth inhibition, stronger effect = higher value
Procedure, shortened: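 Genetically defined yeast (mgt1) treated with compound; inhibition of growth expressed against vehicle-treated controls.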

[5] = NCI Yeast Anticancer Drug Screen. Data for the rad50 strain (AID 155);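 also: 0% = growth of vehicle-only cultures of the same strain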; details: S. cerevisiae rad50 strain growth inhibition, stronger effect = higher value
Procedure, shortened: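 Relative growth inhibition (compound vs vehicle) was measured in yeast with a defined repair-gene alteration.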

[6] = NCI Yeast Anticancer Drug Screen. Data for the mec2-1 strain (AID 157); details: S. cerevisiae mec2-1 strain, stronger effect = higher value
Procedure, shortened: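 Readout is yeast growth inhibition, normalised to vehicle-treated controls, in the mec2-1 strain exposed to compound.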

[7] = NCI Yeast Anticancer Drug Screen. Data for the rad14 strain (AID 159);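 also: 0% = growth of vehicle-treated control cultures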; details: S. cerevisiae rad14 strain growth inhibition, stronger effect = higher value
Procedure, shortened: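 Screen for anticancer potential: a yeast strain altered in DNA damage repair is grown with compound, and reduced growth is quantified against vehicle controls.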

[8] = NCI Yeast Anticancer Drug Screen. Data for the sgs1 mgt1 strain (AID 161);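 also: 0% = growth of cultures given vehicle only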; details: S. cerevisiae sgs1 mgt1 strain, stronger effect = higher value
Procedure, shortened: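 This yeast growth screen uses a strain with defined DNA-repair lesions; compound-treated growth is compared with vehicle-treated growth.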

[9] = NCI Yeast Anticancer Drug Screen. Data for the CLN2oe strain (AID 163);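 also: 0% = growth of vehicle-only control cultures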; details: S. cerevisiae CLN2oe strain, stronger effect = higher value
Procedure, shortened: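 Values reflect how much compound exposure reduced yeast growth, referenced to vehicle-exposed cells. Assay organism is a strain with a defined genetic change affecting cell-cycle control.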

[10] = NCI Yeast Anticancer Drug Screen. Data for the cln2 rad14 strain (AID 165);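 also: 0% = growth equal to vehicle treated cultures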; details: S. cerevisiae cln2 rad14 strain, stronger effect = higher value
Procedure, shortened: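 Relative to vehicle controls, growth inhibition of compound-treated cln2 rad14 yeast was recorded.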

[11] = NCI Yeast Anticancer Drug Screen. Data for the bub3 strain (AID 167); details: S. cerevisiae bub3 mutant strain, stronger effect = higher value
Procedure, shortened: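 Screening used yeast with an engineered genetic alteration affecting cell cycle control. Compound-exposed cultures were compared with vehicle cultures, and reduced growth was taken as inhibition.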

[12] = NCI Yeast Anticancer Drug Screen. Data for the wt2 strain (AID 169);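 also: 0% = growth of vehicle-treated yeast cultures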; details: S. cerevisiae wt2 strain growth inhibition, stronger effect = higher value
Procedure, shortened: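 Values express reduction in yeast growth under compound treatment, referenced to vehicle-treated cells.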

[13] = NCI Yeast Anticancer Drug Screen. Data for the mlh1 strain (AID 171);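 also: 0% = growth of vehicle-treated control cultures of the same strain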; details: S. cerevisiae mlh1 strain growth inhibition, stronger effect = higher value
Procedure, shortened: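 Steps: expose the defined-mutant yeast strain to compound; expose a parallel culture to vehicle; measure growth; express compound effect as inhibition relative to the vehicle culture.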

[14] = NCI Yeast Anticancer Drug Screen. Data for the sgs1 strain (AID 173);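 also: 0% = growth of vehicle-only control cultures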; details: S. cerevisiae sgs1 mutant, stronger effect = higher value
Procedure, shortened: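 Treat defined-mutant yeast with compound; measure growth; calculate inhibition relative to vehicle-treated cells.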

[15] = NCI Yeast Anticancer Drug Screen. Data for the mlh1 rad18 strain (AID 175); details: S. cerevisiae mlh1 rad18 strain growth inhibition, stronger effect = higher value
Procedure, shortened: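 Test agents were incubated with a yeast strain of defined genotype (DNA damage repair defect). Inhibition of growth was derived by comparison with vehicle-exposed cultures.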

[16] = NCI Yeast Anticancer Drug Screen. Data for the rad18 strain (AID 177); details: S. cerevisiae rad18 mutant growth inhibition, stronger effect = higher value
Procedure, shortened: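 A genetically defined yeast mutant impaired in DNA damage repair was treated with test compounds, then its growth was measured against cultures receiving vehicle alone.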

[17] = at 5.0 µM (retest, dose inferred, filed as 0.5)
[18] = at 50.0 µM (retest, dose inferred, filed as 5.0)

Measured: growth inhibition

Nc1ccc(/C=C/c2ccc3cccnc3c2)cc1
inactive: [1]; at 1.2 µM -3% | [1]; at 3.7 µM -3% | [1]; at 11.0 µM -1% | [1]; at 33.0 µM 11% | [1]; at 100.0 µM 29% | [2]; at 1.2 µM 0% | [2]; at 3.7 µM -1% | [2]; at 11.0 µM -3% | [2]; at 33.0 µM -4% | [2]; at 100.0 µM -7% | [3]; at 1.2 µM -2% | [3]; at 3.7 µM 1% | [3]; at 11.0 µM 8% | [3]; at 33.0 µM 34% | [3]; at 100.0 µM 41% | [4]; at 1.2 µM 0% | [4]; at 3.7 µM 1% | [4]; at 11.0 µM -3% | [4]; at 33.0 µM -3% | [4]; at 100.0 µM 22% | [5]; at 1.2 µM 5% | [5]; at 3.7 µM 29% | [5]; [17] 5% | [5]; at 11.0 µM 23% | [5]; at 33.0 µM 14% | [5]; [18] 28% | [5]; at 50.0 µM 10.8% | [5]; at 100.0 µM 29% | [6]; at 1.2 µM -2% | [6]; at 3.7 µM -2% | [6]; [17] -1% | [6]; at 11.0 µM -3% | [6]; at 33.0 µM 1% | [6]; [18] 17% | [6]; at 50.0 µM 1.95% | [6]; at 100.0 µM 6% | [7]; at 1.2 µM 1% | [7]; at 3.7 µM 4% | [7]; at 11.0 µM 5% | [7]; at 33.0 µM 13% | [7]; at 100.0 µM 28% | [8]; [17] 3% | [8]; [18] 50% | [8]; at 50.0 µM 46.2% | [9]; at 1.2 µM 2% | [9]; at 3.7 µM 2% | [9]; at 11.0 µM 1% | [9]; at 33.0 µM -4% | [9]; at 100.0 µM 0% | [10]; [17] -5% | [10]; [18] 3% | [10]; at 50.0 µM -6.75% | [11]; at 1.2 µM 5% | [11]; at 3.7 µM 23% | [11]; [17] 24% | [12]; at 1.2 µM 1% | [12]; at 3.7 µM 8% | [12]; at 11.0 µM -2% | [12]; at 33.0 µM -4% | [12]; at 100.0 µM 9% | [13]; at 1.2 µM -1% | [13]; at 3.7 µM -1% | [13]; at 11.0 µM -1% | [13]; at 33.0 µM -2% | [13]; at 100.0 µM 21% | [14]; at 1.2 µM -1% | [14]; at 3.7 µM 1% | [14]; at 11.0 µM 3% | [14]; at 33.0 µM 20% | [14]; at 100.0 µM 46% | [15]; [17] 3% | [15]; [18] 20% | [15]; at 50.0 µM 32.8% | [16]; at 1.2 µM 1% | [16]; at 3.7 µM 1% | [16]; at 11.0 µM 11% | [16]; at 33.0 µM 59%
active: [11]; at 11.0 µM 85% | [11]; at 33.0 µM 94% | [11]; [18] 92% | [11]; at 50.0 µM 93.3% | [11]; at 100.0 µM 94% | [16]; at 100.0 µM 77%

CCOP(=O)(OCC)/C(C#N)=C\c1cccc2ccccc12
active: [1]; at 33.0 µM 92% | [1]; at 100.0 µM 97% | [2]; at 33.0 µM 87% | [2]; at 100.0 µM 98% | [4]; at 33.0 µM 84% | [4]; at 100.0 µM 98% | [5]; at 33.0 µM 92% | [5]; [18] 90% | [5]; at 50.0 µM 85.7% | [5]; at 100.0 µM 98% | [6]; at 33.0 µM 85% | [6]; [18] 93% | [6]; at 50.0 µM 88.2% | [6]; at 100.0 µM 98% | [7]; at 33.0 µM 87% | [7]; at 100.0 µM 97% | [8]; [18] 90% | [8]; at 50.0 µM 89.2% | [9]; at 100.0 µM 98% | [10]; [18] 93% | [10]; at 50.0 µM 88.8% | [11]; at 33.0 µM 83% | [11]; [18] 95% | [11]; at 50.0 µM 89.2% | [11]; at 100.0 µM 97% | [12]; at 33.0 µM 82% | [12]; at 100.0 µM 98% | [13]; at 33.0 µM 89% | [13]; at 100.0 µM 98% | [14]; at 33.0 µM 93% | [14]; at 100.0 µM 99% | [15]; [18] 95% | [15]; at 50.0 µM 86.2% | [16]; at 33.0 µM 95% | [16]; at 100.0 µM 98%
inactive: [1]; at 1.2 µM -2% | [1]; at 3.7 µM -1% | [1]; at 11.0 µM 12% | [2]; at 1.2 µM 2% | [2]; at 3.7 µM 8% | [2]; at 11.0 µM 6% | [3]; at 1.2 µM 8% | [3]; at 3.7 µM 10% | [3]; at 11.0 µM 3% | [3]; at 33.0 µM 22% | [3]; at 100.0 µM 41% | [4]; at 1.2 µM -6% | [4]; at 3.7 µM -10% | [4]; at 11.0 µM -21% | [5]; at 1.2 µM -4% | [5]; at 3.7 µM 1% | [5]; [17] 14% | [5]; at 11.0 µM 22% | [6]; at 1.2 µM 4% | [6]; at 3.7 µM 16% | [6]; [17] -19% | [6]; at 11.0 µM 15% | [7]; at 1.2 µM -8% | [7]; at 3.7 µM -13% | [7]; at 11.0 µM -25% | [8]; [17] 53% | [9]; at 1.2 µM 13% | [9]; at 3.7 µM 2% | [9]; at 11.0 µM -7% | [9]; at 33.0 µM 59% | [10]; [17] 12% | [11]; at 1.2 µM -29% | [11]; at 3.7 µM -13% | [11]; [17] -3% | [11]; at 11.0 µM -41% | [12]; at 1.2 µM -6% | [12]; at 3.7 µM -2% | [12]; at 11.0 µM 2% | [13]; at 1.2 µM 11% | [13]; at 3.7 µM 10% | [13]; at 11.0 µM 17% | [14]; at 1.2 µM 22% | [14]; at 3.7 µM 23% | [14]; at 11.0 µM 43% | [15]; [17] -13% | [16]; at 1.2 µM 15% | [16]; at 3.7 µM 21% | [16]; at 11.0 µM 47%
